In the library only some 3.5% were active in any assay of this set; here they are far more common.
mHTT-CaM PPI inh: mutant huntingtin-calmodulin interaction inhibitors – biochemical, AlphaScreen, primary screen | P42858 | AlphaScreen His-mHTT/GST-CaM binding, luminescence | inhibition, % at 15 µM | 190,000 compounds, 3.6% hits | AID 1671202, 2021;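 further: 0% = both proteins with DMSO and 100% = one protein alone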
Pf apPOL block: Pf-apPOL inhibitors, biochemical, fluorescence; inhibition, % at 10 µM; Recombinant Pf-apPOL, molecular beacon fluorescence, 1.5 h; 210,000 compounds, 0.25% hits
Starred values were filed as active, the others as inactive; . = no result given. No stated cut-off is given here; in the data, active means inhibition above about 50%; inactive means the rest.

SMILES | mHTT-CaM PPI inh | Pf apPOL block
CCc1[nH]nc(-c2ccc(OC)cc2OC)c1NC(C)=O | 97* | 84*
O=C(c1ccc([N+](=O)[O-])cc1)N1CCN(Cc2ccc3c(c2)OCO3)CC1 | 2 | -5
N#CC1=C(N)Oc2n[nH]c(-c3ccccc3)c2C12c1ccccc1-c1ccccc12 | 90* | -2
CC(C)n1cnc2ccc(-c3noc(Cc4c[nH]c5ccccc45)n3)cc21 | 100* | -4
COc1ccc(NC(=O)C(=O)NCC2CCN(C)CC2)cc1Cl | -9 | -10
COc1ccccc1NC1=C(Cl)C(=O)c2ccccc2C1=O | . | 11
OCCn1c(-c2ccc(I)cc2)csc1=Nc1ccccc1 | 66* | -2
CC1CCN(C(=O)C2c3ccccc3CCN2CC(=O)Nc2ccc(Cl)cc2)CC1 (stereo not drawn) | 62* | -4
CN(C)c1nc2cc(C(=O)N3CCCC3)sc2n1-c1ccccc1 | 50* | -2
CCCOc1ccc(OCCSc2nc(N)cc(=O)[nH]2)cc1 | 0 | 3
CCOc1cccc(C(Nc2ccccn2)c2ccc3ccc(C)nc3c2O)c1O (stereo not drawn) | 67* | -7
O=C(COc1ccc(Cl)cc1Cl)Nc1c2c(nn1-c1ccc([N+](=O)[O-])cc1)CSC2 | 1 | -4
CCOc1ccc2c(c1)-c1c(ssc1=S)C(C)(C)N2 | 51* | .
CN(C)c1ccc(-c2c([C@H]3[C@@H]4C=CCC[C@@]4(C)C(=O)N3Cc3ccccc3)ccc3ccccc23)cc1 | 50 | -5
COc1cc(OC)c2c(-c3ccccc3)cc(=O)oc2c1C(CC(=O)N1CCOCC1)c1ccc2c(c1)OCO2 (stereo not drawn) | 34 | -4
COc1ccc(N2CCN3c4cc(OC)ccc4CC(C(=O)NC4CC4)C3C2)cc1 (stereo not drawn) | 27 | -3
Cn1c(SCC(=O)Nc2ccc(Cl)cc2)nc2c([nH]c3ccccc32)c1=O | -2 | -4
Cc1ccccc1Cc1c(C)nc2nc(SCc3cc(=O)n4c(C)cccc4n3)nn2c1C | 38 | -9
COc1cc(/C=C2/SC(c3ccccc3)=NC2=O)cc(Br)c1O | 96* | 2
O=c1c2c(F)cccc2nc2sc3ccc(Cl)cc3n12 | . | 2
Clc1cccc(N2CCN(c3ncnc4c3nc3n4CCCC3)CC2)c1 | 50 | 0
Cc1ccc(C(=O)N2CCC(CCNS(=O)(=O)c3c(C)cc(C)cc3C)CC2)cc1 | 45 | 2
CN1CCN(C(=O)c2cnc(-c3ccccc3)nc2N(C)Cc2ccccc2)CC1 | 68* | -8
N#Cc1ccc(NC(=O)c2noc3c2CCC3)cc1 | 8 | -5
CC12CCC3C(CCC4CCCCC43C)C1CCC2N (stereo not drawn) | 100* | -1
SMILES | mHTT-CaM PPI inh | Pf apPOL block
O=C(c1cc(-c2cccs2)on1)N1CCCC(c2nnc(-c3ccccc3F)s2)C1 (stereo not drawn) | -8 | -6
COc1cc(-c2nc3ncccn3c2Nc2ccc(C)cc2)ccc1O | 9 | 2
COc1cccc(NC(=O)N2CCC3(CC2)Nc2cc(F)ccc2-n2cccc23)c1 | 47 | -6
O=C1CN(C(=O)CCC2CCCC2)C(c2ccc(F)cc2)c2cc(F)ccc2N1 (stereo not drawn) | 15 | -5
CC(C)N(C(=O)c1ccccc1F)C(C)C | 82* | -6
CCN1CCN(C(=O)Cn2cccc2-c2nc(-c3ccc(C)cc3)cs2)CC1 | -6 | 0
COc1ccccc1-c1nc(C2CCN(C(=O)c3ccc(C)cc3)CC2)no1 | -1 | 0
CC(NC(=O)C1CCN(c2nnc(-c3ccccc3)o2)CC1)c1ccc(F)cc1 (stereo not drawn) | 45 | -3
COc1ccc(Cl)cc1NC(=O)N1CCn2cccc2C1Cc1ccccc1 (stereo not drawn) | 62* | -2
Cc1ccnc(NC(c2ccsc2)c2ccc3cccnc3c2O)c1 (stereo not drawn) | 100* | -1
O=C(CSc1nnc(-c2ccco2)c(-c2ccco2)n1)Nc1ccc(Cl)cc1Cl | 85* | -4
O=C(CCCN1C(=O)c2cccnc2C1=O)NC(c1ccccc1)c1ccccc1 | 10 | -30
O=[N+]([O-])c1cccc(-c2nnc(C=Cc3ccc(OC(F)(F)F)cc3)o2)c1 | . | -8
COc1ccccc1N1CCN(CCNC(=O)Cc2cccs2)CC1 | 1 | -5
CCc1noc(-c2cccn2Cc2cc(F)cc(F)c2)n1 | -52 | 0
CC1CC=C2C(C#N)=C(N)C(C#N)(C#N)C(c3cccc(Cl)c3)C2C1 (stereo not drawn) | 70* | 0
COc1ccccc1C1CC(c2ccccc2F)=NN1C(=O)CN1CCCCC1 (stereo not drawn) | 26 | -3
Cc1nn(-c2cccc(Cl)c2)c2c1C(c1ccncc1)C(C#N)=C(N)O2 (stereo not drawn) | 17 | -6
Cc1ccc(NC(=O)c2ccc([N+](=O)[O-])c(C)c2)cc1Cl | -2 | -6
Cc1ccc(NC(=O)CCS(=O)(=O)c2ccc(Br)cc2)nc1 | -2 | 10
COc1ccc(C2CC(=O)C3=C(C2)Nc2ccccc2NC3c2cc(C)ccc2C)cc1 (stereo not drawn) | 62* | 0
COc1cc(CN2CCN(c3cc(C)ccc3C)CC2)cc(I)c1O | 85* | -3
Cc1ccc(CN2CCc3c(cc(C(=O)NCc4ccco4)n3C)C2)cc1 | 62* | 1
CC(=O)Oc1ccc2c(c1)OC(=Cc1ccccc1Br)C2=O | 0 | -6
CC(=O)N(C)c1ccc(N=Cc2cc3c(cc2[N+](=O)[O-])OCO3)cc1 | 31 | 13
SMILES | mHTT-CaM PPI inh | Pf apPOL block
FC(F)(F)c1cc(-c2ccccc2)nc(NCc2cccs2)n1 | -272 | 6
CC(=O)N1CCN(c2nc3c(s2)CC(C(=O)Nc2ccc(Cl)c(C)c2)CC3)CC1 (stereo not drawn) | 45 | 1
CC1=NN(C(=O)c2ccc([N+](=O)[O-])cc2)C(O)(C(F)(F)F)C1 (stereo not drawn) | 17 | -3
COc1ccccc1C(CC(=O)O)c1ccc2c(c1)OCO2 (stereo not drawn) | -1 | -7
CCCN1CCN(c2ccc(-c3nc(-c4ccccc4)no3)cn2)CC1 | -1 | 0
Cc1cc(-c2nnc(NC(=O)c3ccc4ncsc4c3)o2)nn1C | 43 | -18
COc1cc(/C=C2/SC(=N)NC2=O)cc(Br)c1OCc1ccccc1 | 68* | -5
C=CC(=O)Nc1ccc(-c2nc3ccc(NC(=O)C=C)cc3[nH]2)cc1 | 1 | 6
COc1ccccc1OCC(O)CN1CCN(c2ccc(F)cc2)CC1 (stereo not drawn) | -14 | -10
CCc1cc(-c2onc(C)c2-c2ccc(OC)cc2)c(O)cc1OC | 20 | -3
COc1cccc2c1OC1(CCC(C)CC1)N1N=C(c3ccc(C)o3)CC21 (stereo not drawn) | 85* | -15
CC1=Nc2ccccc2C1=Cc1c(O)n(-c2ccc(C)cc2)c(=O)[nH]c1=O | 12 | -44
COc1ccccc1Cn1c(COc2ccccc2OC)nc2ccccc21 | 44 | -5
COc1ccc(-n2c(C)cc(CN)c2C)cc1 | 64* | -1
O=C(NCc1ccc(Cl)c(Cl)c1)c1cccs1 | -12 | -4
O=C(C1c2ccccc2CC(=O)N1Cc1ccccc1)N1CCC(N2CCCCC2)CC1 (stereo not drawn) | 5 | 2
C[C@@]12CCC=C[C@H]1[C@H](c1ccc(/C=C/c3ccccc3)cc1F)N(Cc1ccccc1)C2=O | 17 | -1
CC(C)c1cc(C(=O)NC2CCCC2)nc2ccnn12 | -26 | 0
OCc1nc2ccccc2n1CC(O)COc1ccc(Br)cc1 (stereo not drawn) | 73* | 2
